Screening data from PubChem.
Sampled rows, rich in hits. Any-hit rate of the full collection: about 12%.
Sfp PPTase inh: qHTS Assay for Inhibitors of Bacillus subtilis Sfp phosphopantetheinyl transferase (PPTase); 4'-phosphopantetheinyl transferase ffp (Bacillus subtilis), Q9F4F7; Biochemical Sfp PPTase activity, qHTS; Potency, µM, for the others: largest response in the series, negative = inhibition, actives largely listed as inhibitors; 310,000 compounds, 3.5% hits; AID 1490, 2009;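 also: the enzyme is Sfp with the accession as filed and its product quenches rhodamine fluorescence; 0% = enzyme reaction without inhibitor and -100% = no enzyme wells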
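Sfp 15 nM + cpd, 15 min RT; start w/ rhodamine-CoA 5 uM, BHQ-2-YbbR 12.5 uM (final); 50 mM Hepes pH 7.6, 10 mM MgCl2, 0.01% NP-40, 0.01% BSA; read 525/598 nm at 0 and 30 min.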
JMJD2A Tudor: qHTS Assay for Inhibitors of JMJD2A-Tudor Domain; AID 504339, 2011; Potency, µM (top dose mostly 114 µM), for the others: at the highest dose activity change, negative = inhibition, most hits filed as inhibitors; Lysine-specific demethylase 4A (Homo sapiens), O75164; 390,000 compounds, 4.4% hits; AlphaScreen JMJD2A-Tudor / H3K4me3 peptide binding; also: % is scaled to controls: 0 for no effect and ±100 for the full control effect; nearly all actives have a fitted effect of over 50% in size
Target sequence (O75164 whole entry, looked up, the tested form may be a part): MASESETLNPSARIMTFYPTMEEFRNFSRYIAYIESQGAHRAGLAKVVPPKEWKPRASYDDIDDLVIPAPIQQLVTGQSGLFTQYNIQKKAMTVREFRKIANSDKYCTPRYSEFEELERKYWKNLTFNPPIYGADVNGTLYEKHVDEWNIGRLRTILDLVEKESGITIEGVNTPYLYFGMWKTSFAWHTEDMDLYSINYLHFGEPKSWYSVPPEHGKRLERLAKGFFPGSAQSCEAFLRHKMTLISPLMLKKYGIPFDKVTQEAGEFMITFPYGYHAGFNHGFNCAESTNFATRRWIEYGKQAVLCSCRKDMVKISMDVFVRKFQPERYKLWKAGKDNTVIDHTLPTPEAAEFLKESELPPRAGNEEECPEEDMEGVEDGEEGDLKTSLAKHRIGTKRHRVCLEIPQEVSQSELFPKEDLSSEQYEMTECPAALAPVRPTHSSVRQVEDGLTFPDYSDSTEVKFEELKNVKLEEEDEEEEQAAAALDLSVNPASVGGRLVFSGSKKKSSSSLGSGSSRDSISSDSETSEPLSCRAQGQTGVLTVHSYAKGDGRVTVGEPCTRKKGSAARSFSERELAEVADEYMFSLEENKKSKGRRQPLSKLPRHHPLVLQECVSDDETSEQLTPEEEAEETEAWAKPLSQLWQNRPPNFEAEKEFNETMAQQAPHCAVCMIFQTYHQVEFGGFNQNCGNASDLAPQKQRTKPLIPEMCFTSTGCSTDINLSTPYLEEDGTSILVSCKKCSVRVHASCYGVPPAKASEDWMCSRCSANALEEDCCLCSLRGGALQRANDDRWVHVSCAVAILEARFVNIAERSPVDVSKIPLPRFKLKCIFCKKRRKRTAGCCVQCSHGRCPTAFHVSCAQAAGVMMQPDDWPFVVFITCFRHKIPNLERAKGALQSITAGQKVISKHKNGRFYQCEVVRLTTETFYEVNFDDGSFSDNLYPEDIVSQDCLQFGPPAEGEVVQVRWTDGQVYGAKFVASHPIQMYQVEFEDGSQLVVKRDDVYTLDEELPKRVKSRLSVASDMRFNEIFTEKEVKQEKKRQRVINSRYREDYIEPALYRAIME
BAZ2B inh: qHTS Assay for Inhibitors of BAZ2B. 360,000 compounds, 4.4% hits. AlphaScreen BAZ2B-H3K14Ac peptide displacement. Potency, µM (top dose mostly 114 µM), for the others: top-dose activity change, negative = inhibition, most hits filed as inhibitors. Bromodomain adjacent to zinc finger domain protein 2B (Homo sapiens), Q9UIF8. AID 504333, 2011; also: % is scaled to controls: 0 for no effect and ±100 for the full control effect; nearly all actives have a fitted effect of over 60% in size
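Inhibition is scored as reduced AlphaScreen emission. The BAZ2B/b-H3(5-23)K14Ac complex (50 nM each) in PBS pH 7.4, 0.01% Tween-20 meets compound (up to 110 uM) for 30 min at RT before bead addition.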
HP1b binding inh: HTS for Inhibitors of HP1-beta Chromodomain Interactions with Methylated Histone Tails; Chromobox protein homolog 1 (Homo sapiens), P83916; AlphaScreen HP1-beta / biotin-H3K9me3 peptide binding; Potency, µM (doses to about 114 µM), without a hit: at the top dose activity change, negative = inhibition, most hits filed as inhibitors; 390,000 compounds, 0.56% hits; also: nearly all actives have a fitted effect of over 70% in size
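HP1-beta protein (50 nM final) preincubated 30 min at room temperature with biotinylated H3(1-18)K9me3 peptide (50 nM) in PBS pH 7.4, 0.01% Tween-20, then compound added for 30 min. AlphaScreen streptavidin donor/nickel chelate acceptor beads (10 ug/mL final), 30 min dark, luminescence read.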
L3MBTL1 inh: qHTS Assay for the Inhibitors of L3MBTL1. AlphaScreen L3MBTL1–H3K9me1 peptide binding. Lethal(3)malignant brain tumor-like protein 1 (Homo sapiens), Q9Y468. 230,000 compounds, 0.66% hits. Potency, µM (series often up to 57.1 µM), without a hit: top-dose activity, negative = inhibition, most hits filed as inhibitors; also: % is scaled to controls: 0 for no effect and ±100 for the full control effect; nearly all actives have a fitted effect of over 60% in size
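L3MBTL1 (50 nM) pre-complexed 30 min with biotinylated H3(1-15)K9me1 peptide (75 nM), then compounds added for 30 min at room temperature; AlphaScreen streptavidin donor/nickel chelate acceptor beads (10 ug/mL final) read after 30 min dark incubation.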
G9a block: qHTS Assay for Inhibitors of Histone Lysine Methyltransferase G9a; Histone-lysine N-methyltransferase EHMT2 (Homo sapiens), Q96KQ7; G9a H3K9 monomethylation, AlphaScreen, 2 h; Potency, µM (top dose mostly 102 µM), without a hit: at the top dose activity, negative = inhibition, hits mostly inhibitors; 350,000 compounds, 8.8% hits; AID 504332, 2011; also: % is scaled to controls: 0 for no effect and ±100 for the full control effect; nearly all actives have a fitted effect of over 75% in size
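Step 1: enzyme (final 20 nM) with compound, 15 min RT. Step 2: substrate peptide 500 nM and SAM 20 uM, 2 h RT. Step 3: anti-H3K9me1 antibody and AlphaScreen beads, 10 min, then plate read.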
An asterisk follows results filed as active; ? = inconclusive; . = not tested or not shown; [ ] = dose if it differs, or a comment. Calls follow the shape of the dose curve; as a rule, active = well fitted curve in the direction sought with a large enough effect; inconclusive = small, poorly fitted or top-dose-only effect, or another doubt; inactive = no such curve, though single readings can be large; an effect the other way counts as inactive or inconclusive. Potency is read from the fitted curve at half-maximal effect.

SMILES | Sfp PPTase inh | JMJD2A Tudor | BAZ2B inh | HP1b binding inh | L3MBTL1 inh | G9a block
CC1(C)OC(=O)C(=CNCC(O)c2ccccc2)C(=O)O1 (centres undefined) | 10% | -13% | 7% | 7% | -6% | 29%[12.7 µM]
COc1ccc(CCNC(=O)c2cnc3sc(N4CCC(C)CC4)nn3c2=O)cc1OC | . | -15% | 3% | 6% | . | -1%[59 µM]
CCCCC(C)(O)C/C=C/[C@H]1[C@H](O)CC(=O)[C@@H]1CCCCCCC(=O)O (some centres undefined) | 19% | . | . | . | . | 23%[59 µM]
O=C1CCC(=O)N1c1ccc(-c2nc3sc4c(c3c(=O)o2)CCC4)cc1 | 10% | -25% | 0% | 15% | -1% | 11%[12.7 µM]
N#Cc1ccc(C(=O)OCc2cccc(S(=O)(=O)N3CCOCC3)c2)cc1 | . | ? | 1% | 28% | 2% | 14µM*
COc1ccc(-n2c(Cc3cccn3C)nnc2SCC(=O)Nc2ccc(C)cc2C)cc1 | -19% | ? | ? | -5% | ? | 45µM*
CC(C)CCC[C@@H](C)[C@H]1CC[C@H]2[C@@H]3CC=C4CC(O)CC[C@]4(C)[C@H]3CC[C@]12C (some centres undefined) | -13% | . | . | . | . | .
CCOC(=O)c1c(C)oc2c1c(C=NCCC(=O)O)c(O)c1ccccc12 | -7% | -24% | ? | 24% | 16% | 50µM*
COc1ccc(N2CCN(C(=O)CCNC(=O)c3ccc(C(C)(C)C)cc3)CC2)cc1 | 13% | ? | ? | -16% | -24% | 45µM*
COc1ccc(NC(=O)CCCSc2nc(-c3ccco3)cc(C(F)(F)F)n2)c(OC)c1 | . | -14% | -15% | 18% | . | 1%[59 µM]
Cc1cc2[nH]c(=O)c(=O)[nH]c2cc1S(=O)(=O)Nc1cccc(C(F)(F)F)c1 | . | -13% | -2% | 23% | . | -31%[59 µM]
O=C(CSc1ccc(-c2ccco2)nn1)NCc1ccc(F)cc1 | ? | -9% | 1% | 13% | 0% | 45µM*
O=C1C=CC(=O)N1c1ccc(I)cc1Cl | 12% | . | 1% | . | . | 12%[12.7 µM]
COC(=O)c1[nH]c2cc(C)ccc2c1NC(=O)CN1CCCc2ccccc21 | ? | ? | 45µM* | 12% | -14% | ?
Cc1ccc(-c2cc(C(=O)Nc3nccs3)c3ccccc3n2)o1 | ? | ? | -36% | 17% | ? | 4.5µM*
O=c1c2ccccc2oc2ccc(NCCCn3ccnc3)cc12 | 10% | ? | 50µM* | 39% | -8% | .
COc1ccc(-n2c(=O)c(-c3ccc(Cl)cc3)nc3cncnc32)cc1 | 12% | . | . | . | . | -5%[12.7 µM]
Cn1c(C2CCCN2C(=O)OC(C)(C)C)n[nH]c1=S (centres undefined) | ? | 45µM* | -7% | 7% | -4% | 22µM*
O=C(Nc1ccc(S(=O)(=O)Nc2ccccn2)cc1)c1cccc(Cl)c1 | -3% | -14% | -14% | -7% | . | 25µM*
c1ccc(CNc2nc3ccccc3n3cnnc23)cc1 | -4% | ? | 3% | 26% | . | 7%
COc1ccccc1/C=C/C=N/n1c(-c2ccc(Cl)cc2)n[nH]c1=S | 35µM* | 89µM* | ? | ? | 38% | .
COCCN(CC(=O)NCc1ccc2c(c1)OCO2)C(=O)CCC(=O)Nc1nccs1 | 36% | 14% | 9% | 66% | 5% | 4%[59 µM]
CC(O)(CS(=O)(=O)Cc1ccccc1)c1ccc(Cl)cc1 (centres undefined) | 1% | 2% | -30% | 35% | . | -31%
Cc1cc(C(=O)NP(=O)(N2CC(C)OC(C)C2)N2CC(C)OC(C)C2)c(C)n1C1CC1 (centres undefined) | 24% | -15% | ? | -3% | -17% | 45µM*
Cc1cnc(CNc2ncncc2-c2ccccc2CN(C)C)cn1 | -64% | . | . | . | . | .
SMILES | Sfp PPTase inh | JMJD2A Tudor | BAZ2B inh | HP1b binding inh | L3MBTL1 inh | G9a block
CC(=O)c1ccc(N2C(=O)N(Cc3cccc(C(F)(F)F)c3)c3ccccc3S2(=O)=O)cc1 | . | -7% | -2% | 40% | . | 4%[59 µM]
CC(=O)N(C)c1ccc(NS(=O)(=O)Cc2ccccc2)cc1 | -12% | -1% | 6% | 11% | 6% | 56µM*
NCCCC[C@@H]1NC(=O)c2cc([N+](=O)[O-])cc(I)c2SC[C@@H](C(=O)NCC(N)=O)NC(=O)CNC1=O | 26% | -22% | -9% | 50% | 10% | 32µM*
CCC(=O)N1CCc2cc(Br)cc(S(=O)(=O)CCC(=O)N3CCN(c4ccccc4F)CC3)c21 | . | -25% | -6% | -7% | . | -3%[59 µM]
C/C=C1\COC(C(=O)NC)(C(F)(F)F)C=C1C=C1CCCCC1 (centres undefined) | -7% | -10% | . | 47% | . | .
CCOC(=O)C1(C)NC(c2cccs2)C2C(=O)N(c3ccc(OC)cc3)C(=O)C21 (centres undefined) | 15% | 10µM* | 2% | 3% | 1% | 4%
CCOc1ccc(N(CC)C(=O)Cn2cnc3sc(C)c(S(=O)(=O)N4CCN(c5ncccn5)CC4)c3c2=O)cc1 | . | -11% | 0% | 15% | . | -27%[59 µM]
CCOc1cc(/C=C(\C#N)C(N)=O)cc(CSc2ccccc2)c1O | -25% | . | . | . | . | .
COc1ccc(-c2n[nH]c(=S)n2/N=C/C=C/c2ccccc2OC)cc1 | -10% | 79µM* | -2% | 6% | 3% | 1.3µM*
CCCCCOC(=O)c1[nH]c2c(c1C)C(=O)C(C(=O)OC)C(C)C2 (centres undefined) | -15% | 14µM* | 1% | -11% | . | ?
COc1ccc2c(CC(=O)OCC(=O)Nc3cc(C)c(C)cc3[N+](=O)[O-])coc2c1 | 10% | ? | ? | ? | -19% | 20µM*
COCc1nnc(NS(=O)(=O)c2ccc(C)cc2)s1 | 15% | ? | -9% | 63% | . | -9%[12.7 µM]
COc1ccc(CNC(=O)Cn2ccc3cc(S(=O)(=O)N4CCCCCC4)ccc32)c(OC)c1 | . | -12% | -12% | 61% | . | 2%[59 µM]
CNc1oc(-c2ccc(C)cc2)nc1P(=O)(c1ccccc1)c1ccccc1 | 56µM* | ? | ? | -31% | -11% | 1%[12.7 µM]
CSc1cccc(N2C(=O)N(CC(=O)NCc3ccccc3Cl)c3ccccc3S2(=O)=O)c1 | . | -7% | -3% | 20% | . | 0%[59 µM]
